Test results reported in PubChem BioAssay (EPA / NIEHS).
Active and inactive are the calls of the source. How the source made its calls: active means hit-call score of the fitted dose curve at least 0.9, where 1 is the maximum; inactive means score below 0.9.

Experiments:
[1] = ATG_CMV_CIS: Attagene CIS-FACTORIAL HepG2 Assay for human CMV (Internal Marker) (AID 2282928); settings: HepG2 CMV promoter reporter, transcription factor profiling; actives raise or lower the signal;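 further: endpoint acts as a background internal control marker rather than a target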
In short: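 CMV internal-marker background readout in transiently transfected HepG2 cells bearing cis-regulated reporter units. Reporter mRNA is measured 24 h after dosing by RT-PCR and capillary electrophoresis, with bidirectional fitting against DMSO.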

[2] = ATG_DR4_LXR_CIS: Attagene CIS-FACTORIAL HepG2 Assay for human Liver X Receptor (LXR), DR4 submotif (AID 2282929); settings: HepG2 Attagene DR4 cis-reporter, mRNA transcription; actives raise or lower the signal
In short: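 HepG2 cells were transiently transfected with multiple cis-regulated reporter units and dosed for 24 hours. The DR4 reporter mRNA was quantified by RT-PCR, 6-FAM labelling and capillary electrophoresis. Bidirectional fits used DMSO as baseline.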

[3] = target: Aryl hydrocarbon receptor (Homo sapiens) (UniProt P35869); assay: ATG_Ahr_CIS: Attagene CIS-FACTORIAL HepG2 Assay for human Aryl Hydrocarbon Receptor (Ahr) (AID 2282930); settings: HepG2 AhR cis-factorial reporter transcription; actives raise or lower the signal
Sequence of Aryl hydrocarbon receptor (Homo sapiens) (P35869 whole entry, looked up): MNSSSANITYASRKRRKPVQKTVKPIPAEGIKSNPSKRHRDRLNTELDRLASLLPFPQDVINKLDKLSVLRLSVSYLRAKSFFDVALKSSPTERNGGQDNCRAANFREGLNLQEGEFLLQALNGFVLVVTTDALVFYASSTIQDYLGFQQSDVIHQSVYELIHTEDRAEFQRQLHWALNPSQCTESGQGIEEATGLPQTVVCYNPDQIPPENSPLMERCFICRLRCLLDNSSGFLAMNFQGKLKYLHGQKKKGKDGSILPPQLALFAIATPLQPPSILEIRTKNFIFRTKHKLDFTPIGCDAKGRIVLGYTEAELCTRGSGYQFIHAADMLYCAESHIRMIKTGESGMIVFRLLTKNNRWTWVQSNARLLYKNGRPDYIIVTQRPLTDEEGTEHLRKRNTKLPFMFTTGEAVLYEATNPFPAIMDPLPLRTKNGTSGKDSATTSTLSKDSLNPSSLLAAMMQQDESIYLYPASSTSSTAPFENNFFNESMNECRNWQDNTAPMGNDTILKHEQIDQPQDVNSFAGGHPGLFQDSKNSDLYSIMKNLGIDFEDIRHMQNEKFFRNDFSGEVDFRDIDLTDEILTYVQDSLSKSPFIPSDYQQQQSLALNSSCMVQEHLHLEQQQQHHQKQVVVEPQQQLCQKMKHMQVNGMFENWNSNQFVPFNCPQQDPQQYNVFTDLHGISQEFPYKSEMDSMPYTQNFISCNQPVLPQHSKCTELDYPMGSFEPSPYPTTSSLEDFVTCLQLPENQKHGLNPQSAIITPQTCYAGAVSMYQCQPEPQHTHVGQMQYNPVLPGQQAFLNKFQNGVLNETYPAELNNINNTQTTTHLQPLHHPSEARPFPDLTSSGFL
In short: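 Following 24 h of chemical dosing, transfected HepG2 liver cells with cis-driven reporter units were lysed for RNA; reporter mRNA was quantified via RT-PCR and capillary electrophoresis, and responses fitted bidirectionally from DMSO.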

[4] = ATG_AP_1_CIS: Attagene CIS-FACTORIAL HepG2 Assay for human Activator Protein 1 (AP-1) (AID 2282931); settings: HepG2 Attagene cis-factorial AP-1 reporter mRNA; actives raise or lower the signal
In short: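 HepG2 cells transiently transfected with cis-element-driven reporter transcription units, dosed for 24 hours. Reporter mRNA measured by RT-PCR, 6-FAM labelling, HpaI digestion and capillary electrophoresis. Bidirectional fitting against DMSO baseline.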

[5] = ATG_BRE_CIS: Attagene CIS-FACTORIAL HepG2 Assay for human Bone Morphogenetic Protein (BMP) Response Element (BRE) (AID 2282933); settings: HepG2 BMP response element reporter, Attagene transcription factor profiling; actives raise or lower the signal
In short: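 After a 24 h chemical treatment, transiently transfected HepG2 cells were lysed for RNA; reporter transcripts were quantified by fluorescent RT-PCR and capillary electrophoresis, normalised to DMSO.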

[6] = target: Retinoic acid receptor alpha (Homo sapiens) (UniProt P10276); assay: ATG_DR5_RAR_CIS: Attagene CIS-FACTORIAL HepG2 Assay for human Retinoic Acid Receptor Alpha (RARE), DR5 submotif (AID 2282934); settings: HepG2 Attagene cis-factorial RARE DR5 reporter, mRNA; actives raise or lower the signal;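 on AC50: reporter responds to endogenous RAR alpha beta and gamma in HepG2 not RARA alone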
Sequence of Retinoic acid receptor alpha (Homo sapiens) (P10276 whole entry, looked up): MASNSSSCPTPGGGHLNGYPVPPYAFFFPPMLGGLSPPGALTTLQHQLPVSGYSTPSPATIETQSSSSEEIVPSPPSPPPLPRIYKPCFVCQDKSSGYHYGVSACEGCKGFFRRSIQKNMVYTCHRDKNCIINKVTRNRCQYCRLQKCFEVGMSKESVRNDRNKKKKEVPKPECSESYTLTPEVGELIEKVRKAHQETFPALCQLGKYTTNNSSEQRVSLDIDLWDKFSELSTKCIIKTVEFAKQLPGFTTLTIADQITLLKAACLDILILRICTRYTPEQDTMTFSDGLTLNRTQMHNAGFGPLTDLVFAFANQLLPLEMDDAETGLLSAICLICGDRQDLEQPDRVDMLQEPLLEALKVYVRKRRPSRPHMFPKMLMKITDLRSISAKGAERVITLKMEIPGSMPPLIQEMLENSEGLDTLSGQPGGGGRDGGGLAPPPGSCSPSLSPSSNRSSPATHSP
In short: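 Transfected HepG2 reporter cells are exposed to chemicals for 24 h. Then RNA is extracted and the DR5 element reporter transcript is measured by RT-PCR and capillary electrophoresis, with bidirectional curve fitting relative to DMSO.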

[7] = ATG_E_Box_CIS: Attagene CIS-FACTORIAL HepG2 Assay for human Enhancer Box (E-box) (AID 2282936); settings: HepG2 E-box cis-reporter transcription, actives raise or lower the signal
In short: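 HepG2 cells transiently transfected with multiplexed cis-element reporter units sensing endogenous transcription factor activity; 24 h compound exposure. Reporter mRNA measured by RT-PCR, 6-FAM primer extension, HpaI digestion and capillary electrophoresis; bidirectional fit versus DMSO.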

[8] = ATG_M_61_CIS: Attagene CIS-FACTORIAL HepG2 Assay for M61 Transcription Factor (Internal Marker) (AID 2282937); settings: HepG2 Attagene CIS-FACTORIAL M61 internal marker reporter; actives raise or lower the signal
In short: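 HepG2 cells transiently transfected with multiplexed cis-promoter reporter units reporting endogenous transcription factor activity, measured 24 h after dosing. Reporter mRNA quantified by RT-PCR and capillary electrophoresis; bidirectional fit against DMSO baseline.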

[9] = ATG_AP_2_CIS: Attagene CIS-FACTORIAL HepG2 Assay for human Activator Protein 2 (AP-2) (AID 2282932); settings: HepG2 AP-2 cis-reporter, Attagene transcription factor profiling; actives raise or lower the signal
In short: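 HepG2 cells were transiently transfected with multiple cis-promoter reporter transcription units and dosed for 24 h. Reporter mRNA was measured by RT-PCR with capillary electrophoresis fluorescence; bidirectional fits relative to DMSO baseline.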

[10] = target: Transcription factor E2F1 (Homo sapiens) (UniProt Q01094); assay: ATG_E2F_CIS: Attagene CIS-FACTORIAL HepG2 Assay for human E2F Transcription Factor 1 (AID 2282935); settings: HepG2 Attagene cis-reporter, E2F reporter RNA transcripts; actives raise or lower the signal
Sequence of Transcription factor E2F1 (Homo sapiens) (Q01094 whole entry, looked up): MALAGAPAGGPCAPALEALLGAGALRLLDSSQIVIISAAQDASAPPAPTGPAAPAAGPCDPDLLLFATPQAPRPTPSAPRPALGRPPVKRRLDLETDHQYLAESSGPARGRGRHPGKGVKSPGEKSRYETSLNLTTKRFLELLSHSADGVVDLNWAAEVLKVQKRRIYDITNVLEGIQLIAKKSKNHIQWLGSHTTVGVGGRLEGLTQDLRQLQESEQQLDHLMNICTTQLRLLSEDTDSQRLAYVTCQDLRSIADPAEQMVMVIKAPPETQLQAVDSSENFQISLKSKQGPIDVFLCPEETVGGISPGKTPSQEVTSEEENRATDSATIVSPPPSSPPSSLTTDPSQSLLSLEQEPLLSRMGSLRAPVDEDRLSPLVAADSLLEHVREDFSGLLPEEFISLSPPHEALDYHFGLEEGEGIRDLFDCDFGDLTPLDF
In short: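 HepG2 cells transiently transfected with multiplexed cis-element reporter units, dosed for 24 h. Reporter mRNA measured by RT-PCR, 6-FAM primer-extension labeling, HpaI digestion and capillary electrophoresis; bidirectional fit versus DMSO baseline.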

Measured: AC50

CC(C)CP(=S)(S)CC(C)C
inactive: [1] | [2] | [3] | [4] | [5] | [6] | [7] | [8]

CC(O)(CS(=O)(=O)c1ccc(F)cc1)C(=O)Nc1ccc(C#N)c(C(F)(F)F)c1 (configuration not stated)
inactive: [1] | [2] | [3] | [4] | [9] | [6] | [10] | [7] | [8]

C[C@H]1C(=O)O[C@@H]2CCN3CC=C(COC(=O)[C@](C)(O)[C@]1(C)O)[C@H]23
inactive: [1] | [2] | [3] | [4] | [5] | [6] | [10] | [7] | [8]

C[CH2][Hg][S]c1ccccc1C(=O)O
inactive: [1] | [3] | [4] | [10] | [8]
active: [2] 5.13 µM | [9] 4.81 µM | [6] 1.11 µM | [7] 6.19 µM

CCCCN(CCCC)C(=S)[S-].CCCCN(CCCC)C(=S)[S-].[Ni+2]
inactive: [1] | [2] | [3] | [4] | [5] | [6] | [7] | [8]

O=C=Nc1ccc(Cl)cc1
inactive: [1] | [2] | [3] | [4] | [9] | [6] | [10] | [7] | [8]

CC(C)C(C)(N)C#N (configuration not stated)
inactive: [1] | [2] | [3] | [4] | [5] | [10] | [7] | [8]
active: [6] 46.9 µM

Cc1ccccc1OP(=O)(Oc1ccccc1)Oc1ccccc1
active: [1] 76.5 µM | [2] 12.3 µM | [4] 47.9 µM | [5] 64.2 µM | [6] 32 µM | [10] 57.2 µM
inactive: [3] | [7] | [8]

CC(=O)CN(CC(C)=O)N=O
inactive: [1] | [2] | [3] | [4] | [5] | [6] | [10] | [7] | [8]

CC1(C)[C@H](/C=C2\CCSC2=O)[C@@H]1C(=O)OCc1coc(Cc2ccccc2)c1
inactive: [1] | [3] | [5] | [6] | [10] | [8]
active: [2] 17.9 µM | [4] 144 µM

C#CCO
inactive: [1] | [2] | [3] | [4] | [5] | [6] | [10] | [7] | [8]

O=S(=O)(Oc1ccc(Cl)cc1)c1ccc(Cl)cc1
active: [1] 49 µM | [2] 34.9 µM | [4] 32.6 µM
inactive: [3] | [9] | [6] | [7] | [8]

CC1(C)[C@H](C(=O)O[C@H](C#N)c2cccc(Oc3ccccc3)c2)[C@@H]1/C=C(\Cl)C(F)(F)F
inactive: [1] | [2] | [3] | [4] | [9] | [10] | [7] | [8]

O=CCCl
active: [1] 60.9 µM | [2] 68.5 µM | [3] 84.7 µM | [4] 165 µM | [7] 183 µM
inactive: [5] | [6] | [8]

O=C(NC(=O)c1c(F)cccc1F)Nc1ccc(Cl)cc1
inactive: [1] | [2] | [4] | [9] | [6] | [10] | [7] | [8]
active: [3] 19.6 µM

C1CCC(C2CCCCC2)CC1
active: [1] 86.2 µM
inactive: [2] | [3] | [4] | [9] | [6] | [10] | [8]

O=S(=O)(c1ccc(Cl)cc1)c1cc(Cl)c(Cl)cc1Cl
inactive: [3] | [4] | [5] | [7] | [8]
active: [1] 42.5 µM | [2] 40.9 µM | [6] 100 µM

CS(=O)(=O)c1ccc(C(=O)C2C(=O)CCCC2=O)c(Cl)c1COCC(F)(F)F
inactive: [1] | [2] | [3] | [4] | [5] | [6] | [10] | [7] | [8]

CC(C)(C1CCC(O)CC1)C1CCC(O)CC1 (configuration not stated)
inactive: [1] | [2] | [3] | [4] | [5] | [6] | [10] | [7] | [8]

Clc1cccc(Cl)c1Cl
inactive: [1] | [2] | [3] | [4] | [5] | [6] | [10] | [7] | [8]

O=[N+]([O-])c1cc([As](=O)(O)O)ccc1O
inactive: [1] | [2] | [3] | [9] | [5] | [6] | [10] | [8]

CC(C)(C)c1ccccc1O
active: [2] 100 µM
inactive: [1] | [3] | [9] | [5] | [10] | [7] | [8]

Cc1c([N+](=O)[O-])c(C)c([N+](=O)[O-])c(C(C)(C)C)c1[N+](=O)[O-]
inactive: [3] | [9] | [5] | [10] | [7] | [8]
active: [1] 100 µM | [2] 60.7 µM | [6] 3.83 µM
